Reference: PubChem BioAssay AID651642 (Sanford-Burnham Center for Chemical Genomics, 2012)
The source made the active and inactive calls.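 The calls were made as follows: active = average half-effect concentration of 10 µM or less in every one of the four cell panels; inactive = the rest.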

Test system: H9c2
Assay: protection of cardiomyocytes from stress damage, SAR follow-up, cell-based, panel, H9c2 and HL-1, H2O2, 2-deoxyglucose, ATP luminescence (AID 651642)
Settings: H9c2/HL-1 cardiomyocyte 2-deoxyglucose damage, mean of runs, with 2-deoxyglucose

Row | Structure (SMILES) | outcome
1 | COc1ccc2c(c1OC)C(=O)N1c3ccccc3C(=O)N(Cc3ccc(F)cc3)C21 (configuration not stated) | inactive
2 | COc1ccc2nc(-c3cc(OC)c(OC)c(OC)c3)cc(C(=O)NCC(=O)Nc3ccc(C(C)=O)cc3)c2c1 | active
3 | COc1ccc2c(c1OC)C(=O)N1c3ccccc3C(=O)N(Cc3c(Cl)cccc3Cl)C21 (configuration not stated) | inactive
4 | COc1ccc2c(c1OC)C(=O)N1c3ccccc3C(=O)N(Cc3ccc(C)cc3C)C21 (configuration not stated) | inactive
5 | COc1ccc2c(c1OC)C(=O)N1c3ccccc3C(=O)N(Cc3ccccc3)C21 (configuration not stated) | inactive
6 | COc1ccc2c(c1OC)C(=O)N1c3ccccc3C(=O)N(Cc3ccccc3F)C21 (configuration not stated) | inactive
7 | COc1cccc(CNC(=O)CNC(=O)c2cc(-c3cc(OC)c(OC)c(OC)c3)nc3ccccc23)c1 | inactive
8 | COc1cc(-c2cc(C(=O)Nc3cccc(C(N)=O)c3)c3ccccc3n2)cc(OC)c1OC | inactive
9 | COc1cc(-c2cc(C(=O)Nc3cccc(C(C)=O)c3)c3cc(F)ccc3n2)cc(OC)c1OC | inactive
10 | COc1cc(-c2cc(C(=O)Nc3cccc(C(=O)Nc4ccccc4)c3)c3ccccc3n2)cc(OC)c1OC | active
11 | COc1ccc2c(c1OC)C(=O)N1c3ccccc3C(=O)N(Cc3cccc(F)c3)C21 (configuration not stated) | inactive
12 | COC(=O)CNC(=O)c1cccc(NC(=O)c2cc(-c3cc(OC)c(OC)c(OC)c3)nc3ccccc23)c1 | active
13 | COc1cc(-c2cc(C(=O)Nc3cccc(C(=O)N(C)C)c3)c3ccccc3n2)cc(OC)c1OC | inactive
14 | COc1ccccc1CN1C(=O)c2ccccc2N2C(=O)c3c(ccc(OC)c3OC)C12 (configuration not stated) | inactive
15 | CCOC(=O)c1cccc(NC(=O)CNC(=O)c2cc(-c3cc(OC)c(OC)c(OC)c3)nc3ccc(Br)cc23)c1 | active
16 | COc1cc(-c2cc(C(=O)NCC(=O)O)c3ccccc3n2)cc(OC)c1OC | inactive

Row | Structure (SMILES) | outcome
17 | COc1cc(-c2cc(C(=O)Nc3cccc(C(C)=O)c3)c3ccc(Cl)cc3n2)cc(OC)c1OC | inactive
18 | CCOC(=O)c1cccc(NC(=O)c2cc(-c3cc(OC)c(OC)c(OC)c3)nc3c(Cl)cccc23)c1 | inactive
19 | COc1ccc2nc(-c3cc(OC)c(OC)c(OC)c3)cc(C(=O)NCC(=O)Nc3cccc(C(C)=O)c3)c2c1 | active
20 | COc1ccc2c(c1OC)C(=O)N1c3ccccc3C(=O)N(Cc3cccc(Br)c3)C21 (configuration not stated) | inactive
21 | COc1cc(-c2cc(C(=O)NCC(=O)Nc3ccc(C(C)=O)cc3)c3ccccc3n2)cc(OC)c1OC | inactive
22 | CCOC(=O)c1cccc(NC(=O)c2cc(-c3cc(OC)c(OC)c(OC)c3)nc3ccc(C)cc23)c1 | inactive
23 | COc1cc(-c2cc(C(=O)Nc3cccc(-c4nn[nH]n4)c3)c3ccccc3n2)cc(OC)c1OC | inactive
24 | CCOC(=O)c1cccc(NC(=O)c2cc(-c3cc(OC)c(OC)c(OC)c3)nc3cc(Cl)ccc23)c1 | inactive
25 | COC(=O)CNC(=O)c1cc(-c2cc(OC)c(OC)c(OC)c2)nc2ccccc12 | inactive
26 | COc1ccc2c(c1OC)C(=O)N1c3ccccc3C(=O)N(Cc3ccncc3)C21 (configuration not stated) | inactive
27 | COc1cc(-c2cc(C(=O)NCC(=O)Nc3ccc(C(C)=O)cc3)c3cc(F)ccc3n2)cc(OC)c1OC | inactive
28 | COc1cc(-c2cc(C(=O)NCC(=O)Nc3ccc(C(C)=O)cc3)c3cc(C)ccc3n2)cc(OC)c1OC | active
29 | COc1cc(-c2cc(C(=O)Nc3cccc(C(C)=O)c3)c3cc(Br)ccc3n2)cc(OC)c1OC | inactive
30 | CCOC(=O)c1cccc(NC(=O)CNC(=O)c2cc(-c3cc(OC)c(OC)c(OC)c3)nc3c(Cl)cccc23)c1 | inactive
31 | COc1cc(-c2cc(C(=O)NCC(=O)Nc3cccc(C(C)=O)c3)c3cc(C)ccc3n2)cc(OC)c1OC | inactive
32 | CCOC(=O)c1cccc(NC(=O)c2cc(-c3cc(OC)c(OC)c(OC)c3)nc3ccccc23)c1 | inactive
